The results in this text go back to PubChem BioAssay (Tox21).

Molecules are shown by their SMILES. Inconclusive results are not listed. A number with no mark means an inactive call. Unless noted, the call rests on the fitted dose curve.
On the % scale 0 is the no-effect control and ±100 the full control effect.

Sequence of Vitamin D3 receptor (Homo sapiens) (P11473 whole entry, looked up): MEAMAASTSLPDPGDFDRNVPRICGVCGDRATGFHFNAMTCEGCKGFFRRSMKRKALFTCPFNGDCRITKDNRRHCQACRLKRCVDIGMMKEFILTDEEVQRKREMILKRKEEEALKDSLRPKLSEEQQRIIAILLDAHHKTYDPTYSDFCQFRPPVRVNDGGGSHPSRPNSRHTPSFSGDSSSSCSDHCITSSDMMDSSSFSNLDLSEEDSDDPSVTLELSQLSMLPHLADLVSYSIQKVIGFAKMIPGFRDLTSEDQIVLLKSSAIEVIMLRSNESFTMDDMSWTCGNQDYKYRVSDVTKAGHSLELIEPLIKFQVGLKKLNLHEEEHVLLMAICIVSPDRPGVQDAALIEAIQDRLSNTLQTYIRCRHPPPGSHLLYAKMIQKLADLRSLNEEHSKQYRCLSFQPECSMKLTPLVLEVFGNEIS

In the first experiment the target is Vitamin D3 receptor (Homo sapiens) (UniProt P11473). In words: qHTS assay to identify small molecule agonists of the vitamin D receptor (VDR) signaling pathway (AID 743222). To be noted: HEK293T VDR-UAS-bla, beta-lactamase FRET ratio, 16 h; series mostly up to 63.5 µM; activation: at the top concentration. An outline of the steps:
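Agonist mode, beta-lactamase reporter: fluorescence from LiveBLAzer B/G FRET substrate (2 h, room temperature) read after 16 h compound treatment at 37 C of VDR-bla cells, which were pre-incubated 4 h after seeding.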
Background: In qHTS, concentration-response curves come from the screen itself.
For `O=Cc1cccc(Br)c1`, the “activation” value was 5.52% [at 81.1 µM]. The same measure, in the same setting: with `CN1[C@@H]2CC[C@H]1CC(OC(=O)C(O)c1ccccc1)C2` (stereo partly specified) the figure was -6.2%; with `CCCCCCCCN1CCCC1=O`, -1.68%; with `CC[N+](C)(CC)CCOC(=O)C1c2ccccc2Oc2ccccc21`, 1.97%.

For the compound `CCOC(=O)OC(C)OC1=C(C(=O)Nc2ccccn2)N(C)S(=O)(=O)c2ccccc21` (stereo unspecified), the “activation” value is -0.529%. On to `[Ca+2]`, for which the “activation” value was 1.34%. The same measure, in the same setting: the same measure for `CC(CO)(CO)[N+](=O)[O-]`: 0.492%; for `CCCc1ncc(C[n+]2ccccc2C)c(N)n1`: 7.77%; for `CN1CC(=O)N/C1=N/C(=O)Nc1cccc(Cl)c1`: -9.05%. For `CC(C)(C)C(=O)Oc1ccc(S(=O)(=O)Nc2ccccc2C(=O)NCC(=O)O)cc1`, the “activation” value is 11.8%.

For the compound `Cc1ccc(-c2ncc(Cl)cc2-c2ccc(S(C)(=O)=O)cc2)cn1`, the “activation” value was -5.48%. As for `CCCCN1C=CN(C)C1`, the “activation” value is -0.148% [at 29.5 µM]. For the compound `NC(CCC(=O)O)C(=O)O` (stereo unspecified), the “activation” value is 1.76%. Consider `CC(CC=O)CC(C)(C)C` (stereo unspecified), for which the “activation” value was 1.88%. On to `C[N+]1(C)[C@@H]2CC(OC(=O)[C@H](CO)c3ccccc3)C[C@H]1[C@@H]1O[C@@H]12` (stereo partly specified), for which the “activation” value was -0.115%. As for `CC(=O)c1ccc2ccccc2c1`, the “activation” value is -1.24%. Regarding `CCCCc1ccc2c(n1)[C@@H](c1ccc(OC)cc1C[C@H](C)C(=O)O)[C@H](C(=O)O)[C@H]2c1ccc2c(c1)OCO2`, the “activation” value was 1.07%. With `CN(C)[C@@H]1C(=O)C(C(=O)NCN2CCCC2)=C(O)[C@@]2(O)C(=O)C3=C(O)c4c(O)cccc4[C@@](C)(O)C3C[C@@H]12` (stereo partly specified), the “activation” value is 7.87%. Turning to `CCOC(=O)C1=NOC(c2ccccc2)(c2ccccc2)C1`, the “activation” value was 4.06%.

Consider `CC(=O)C1CCCCC1=O` (stereo unspecified), for which the “activation” value was 4.53%. For `CCC1C(=O)OCC1Cc1cncn1C` (stereo unspecified), the “activation” value is 7.11%. With `O=S(=O)(O)c1cc(O)c(O)c(S(=O)(=O)O)c1`, the “activation” value is 5.55%. For the compound `CCOc1ccccc1OCC`, the “activation” value was 0.846%. For `CCCCCC(=O)OCCc1ccccc1`, the “activation” value is 5.21%. For `COc1ccc2cc1Oc1cc3c(cc1OC)CC[N+](C)(C)[C@H]3Cc1ccc(cc1)Oc1c(OC)c(OC)cc3c1[C@@H](C2)[N+](C)(C)CC3`, the “activation” value is 6.34%. Still for that read-out and setting: the same measure for `CCN[C@@H]1C[C@H](N)[C@@H](OC2OC(CN)=CCC2N)[C@H](O)[C@H]1O[C@H]1OC[C@](C)(O)[C@H](NC)[C@H]1O` (stereo partly specified): 11.5% [at 0.554 µM]; for `O=[N+]([O-])c1ccc(/C=N\O)o1`: 0.522%; for `CCN[C@H]1C[C@H](C)S(=O)(=O)c2sc(S(N)(=O)=O)cc21`: 10.2%.

The next experiment shares this target. In words: qHTS assay to identify small molecule antagonists of the vitamin D receptor (VDR) signaling pathway (AID 743223; active means well fitted inhibition curve with a large enough effect in the signal ratio in the repeat runs, not every such curve was filed as active; the % refers to the signal ratio). To be noted: VDR-UAS-bla HEK293T, beta-lactamase FRET ratio, 16 h; series mostly up to 61 µM; activity change, negative = inhibition: at the top concentration. The gist of the method: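 Beta-lactamase reporter read-out: FRET substrate fluorescence after 2 h at room temperature, following 16 h exposure of VDR-bla cells to test compound plus 3 nM (final) 1alpha,25-dihydroxyvitamin D3 agonist at 37C.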
For the compound `O=Cc1cccc(Br)c1`, the “activity change, negative = inhibition” value is 3.25% [at 78.8 µM].

In the case of `CN1[C@@H]2CC[C@H]1CC(OC(=O)C(O)c1ccccc1)C2` (stereo partly specified), the “activity change, negative = inhibition” value is 6.49%. In the case of `CC[N+](C)(CC)CCOC(=O)C1c2ccccc2Oc2ccccc21`, the “activity change, negative = inhibition” value is 5.15%.

On to `[Ca+2]`, for which the “activity change, negative = inhibition” value was -7.86%. Same read-out and setting: the same measure for `CCCc1ncc(C[n+]2ccccc2C)c(N)n1`: -20.6%; for `CN1CC(=O)N/C1=N/C(=O)Nc1cccc(Cl)c1`: 6.16%; for `CC(C)(C)C(=O)Oc1ccc(S(=O)(=O)Nc2ccccc2C(=O)NCC(=O)O)cc1`: -4.31%. The same measure, in the same setting: with `Cc1ccc(-c2ncc(Cl)cc2-c2ccc(S(C)(=O)=O)cc2)cn1` the figure was 1.95%. Regarding `CCCCN1C=CN(C)C1`, the “activity change, negative = inhibition” value is -15.6% [at 28.5 µM]. For `CC(CC=O)CC(C)(C)C` (stereo unspecified), the “activity change, negative = inhibition” value is -25.1%.

Consider `C[N+]1(C)[C@@H]2CC(OC(=O)[C@H](CO)c3ccccc3)C[C@H]1[C@@H]1O[C@@H]12` (stereo partly specified), for which the “activity change, negative = inhibition” value is -0.711%. Consider `CC(=O)c1ccc2ccccc2c1`, for which the “activity change, negative = inhibition” value is 4.55%. As for `CCCCc1ccc2c(n1)[C@@H](c1ccc(OC)cc1C[C@H](C)C(=O)O)[C@H](C(=O)O)[C@H]2c1ccc2c(c1)OCO2`, the “activity change, negative = inhibition” value is -14.4%. Same read-out and setting: the same measure for `CCOC(=O)C1=NOC(c2ccccc2)(c2ccccc2)C1`: 17.9%; for `CC/C=C\CCOC(C)OCC` (stereo unspecified): -6.89%; for `CC(=O)C1CCCCC1=O` (stereo unspecified): -8.71%. Take `CCC1C(=O)OCC1Cc1cncn1C` (stereo unspecified): the “activity change, negative = inhibition” value is 4.2%. For the compound `CCOc1ccccc1OCC`, the “activity change, negative = inhibition” value is -0.428%. `CCCCCC(=O)OCCc1ccccc1`: the “activity change, negative = inhibition” value was 0.135%. Same read-out and setting: with `COc1ccc2cc1Oc1cc3c(cc1OC)CC[N+](C)(C)[C@H]3Cc1ccc(cc1)Oc1c(OC)c(OC)cc3c1[C@@H](C2)[N+](C)(C)CC3` the figure was -3.14%; with `CCN[C@@H]1C[C@H](N)[C@@H](OC2OC(CN)=CCC2N)[C@H](O)[C@H]1O[C@H]1OC[C@](C)(O)[C@H](NC)[C@H]1O` (stereo partly specified), 9.37% [at 0.628 µM]; with `O=[N+]([O-])c1ccc(/C=N\O)o1`, 2.73%. In the case of `CCN[C@H]1C[C@H](C)S(=O)(=O)c2sc(S(N)(=O)=O)cc21`, the “activity change, negative = inhibition” value is 4.55%.
